Screening results as filed in PubChem.
An excerpt weighted towards active compounds, which were near 21% of everything screened.
Cycloheximide cs: affects cycloheximide protein synthesis inhibition readout, counter-screen. 12% of 300,000 active. cell reporter, cycloheximide protein synthesis inhibition counterscreen. max response, %; in the data active means max response mostly above about 13%, no sharp cut-off; inactive means mostly below about 14%; further: read at 38.3 µM for the half of the compounds with a filed dose; 0% is about no effect
HCV inh: HCV inhibition; 3.4% of 340,000 active; Huh7.5.1 HCVcc-Cre infection, luciferase reporter, 44 h; Potency, µM (titrated, usually from 41.8 µM), without a hit: top-dose activity change, negative = inhibition, usual class: inhibitors; AID 651820; further: potency means the concentration at half of the fitted maximal effect; on the % scale 0 is the no-effect control and ±100 the full control effect
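A cell-based infection assay in which seeded cells (1,000 per well) receive test compound after 4 h, are inoculated with HCVcc-Cre at approximately 0.5 moi, and are incubated 44 h before luminescence detection.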
AMA1 RON2 block: inhibitors of Plasmodium falciparum AMA1-RON2 interaction | AlphaScreen AMA1-biotinylated RON2 peptide binding | Potency, µM (top dose mostly 58.2 µM), without a hit: at the highest dose activity change, negative = inhibition, most hits filed as inhibitors | 0.2% of 360,000 active | AID 720542;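 further: potency means the concentration at half of the fitted maximal effect; 0% = vehicle wells and -100% = peptide control; nearly all actives have a fitted effect of over 45% in size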
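AMA1 (3D7) with his tag at 25 nM final met compounds first, then biotinylated RON2 peptide at 25 nM; detection used donor plus acceptor beads, 10 µg/mL apiece, read by AlphaScreen after 30 min at room temperature.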
Pf growth 96h: P. falciparum growth inhibition at 96 hour, primary screen for plastid delayed-death inhibitors; P. falciparum luciferase reporter growth, 96 h; Potency, µM (titrated, usually from 28.7 µM), inactives show at the highest dose activity change, negative = inhibition, hits mostly inhibitors; 6.9% of 320,000 active; AID 504834; further: potency means the concentration at half of the fitted maximal effect; on the % scale 0 is the no-effect control and ±100 the full control effect
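Parasite growth measured via integrated firefly luciferase reporter in P. falciparum. Infected erythrocytes at 2% hematocrit, 0.05% parasitemia final were treated 96 hours at 37 C under 5% CO2, and luminescence was read.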
Shiga toxin inh: blocks Shiga toxin action in Vero cells | Vero cells, Shiga toxin protein synthesis inhibition reporter | inhibition, % at 38.7 µM | 9.2% of 290,000 active; in the data active means inhibition mostly above about 28%, no sharp cut-off; inactive means mostly below about 43%; further: 0% is about no effect
Pf growth 48h: inhibits P. falciparum growth in the first generation, 48 h; Potency, µM (highest dose often 28.7 µM), inactives show top-dose activity change, negative = inhibition, most hits filed as inhibitors; P. falciparum luciferase growth in erythrocytes, 48 h; 5.9% of 310,000 active; further: potency means the concentration at half of the fitted maximal effect; on the % scale 0 is the no-effect control and ±100 the full control effect
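In quantitative HTS format, infected erythrocytes bearing luciferase-reporter parasites were treated for a single generation at 37 C. Luminescence after adding detection reagent served as the growth measure.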
* hit, by the source's call; i = inactive; ? = inconclusive; / = not tested or not shown; [ ] = remark or other dose. Unless noted, the call rests on the fitted dose curve; in most records, active means well fitted curve in the direction sought with a large enough effect; inconclusive means small, poorly fitted or top-dose-only effect, or another doubt; inactive means no such curve, though single readings can be large; an effect the other way counts as inactive or inconclusive.

SMILES | Cycloheximide cs | HCV inh | AMA1 RON2 block | Pf growth 96h | Shiga toxin inh | Pf growth 48h
Cc1ccc(OCCOc2ccc(Cl)cc2Cl)c([N+](=O)[O-])n1 | 52* | ? | 0% | 72% | 106* | 62%
C/C(CC(=O)Nc1ccc(Cl)c(C(F)(F)F)c1)=N\NC(=O)c1cc2ccccc2cc1O | 13* | -25% | 80% | ? | -7 | ?
O=C(CN1CCCc2ccccc21)Nc1cccc(S(=O)(=O)N2CCCC2)c1 | / | / | -12% | / | / | /
O=C(Nc1cccc(C(=O)N2CCCCCC2)c1)c1ccco1 | 10* | -13% | 1% | -29% | -2 | 13%
CC(/C=C1\SC(=S)N(c2ccc(C(=O)O)cc2)C1=O)=C\c1ccccc1 | -2 | 23% | -2% | ? | 15 | 4.7µM*
COc1ccccc1-c1cc(C(F)(F)F)nc(S(=O)(=O)CCCC(=O)NCc2ccc(F)cc2)n1 | 20* | ? | 6% | 2.9µM* | -26 | ?
COc1ccc(NC(=O)CCCCCN2C(=O)[C@@H]3Cc4ccccc4CN3C2=O)cc1Cl | -1 | ? | 14% | 12µM* | -2 | -16%
Cc1cccc(NC(=S)NCc2cccs2)c1 | 8 | -12% | -11% | 25% | 10 | 4%
O=C(/C=C/c1ccccc1Cl)NCCc1ccc(F)cc1 | 24* | -9% | -8% | ? | 93* | 4.7µM*
Cc1ccc(C2CC(c3ccc(Br)cc3)=NN2C(=O)CSC2=NN3CCCC(=O)N=C3S2)cc1 (centres undefined) | 1 | ? | 7% | 14% | 10 | 12µM*
O=C(N/N=C/c1cccc(F)c1)c1ccc(Cl)cc1 | 44* | -2% | 10% | 60% | 119* | 98%
CCOCCCNC(=O)c1cc(=O)n(Cc2cccc(C)c2)c2ccccc12 | 7 | -23% | 0% | 10% | -17 | ?
COc1ccc(C(=O)NC(=S)Nc2nc(-c3ccc(OC)c(Br)c3)cs2)cc1Br | 5 | ? | -2% | ? | 5 | ?
O=C(NC(Cc1ccccc1)C(=O)O)/C(=C/c1ccc(Cl)cc1)NC(=O)c1ccco1 (centres undefined) | -4 | 17% | 0% | -17% | -5 | 42%
CC(C)(C)OC(=O)NCCc1nnc(SCc2ccccc2Cl)o1 | -2 | 0% | -4% | -4%[5.75 µM] | 8 | ?
c1ccc(CSc2ccc(-c3cccnc3)nn2)nc1 | 21* | 3% | 4% | 28% | 50* | 37%
CC1(C)CC(NC(=O)c2cc(S(=O)(=O)N3CCOCC3)ccc2Cl)CC(C)(C)N1 | / | -3% | 9% | / | / | /
COC(=O)c1ccc(CN2C(=O)NC3(CCCCC3)C2=O)cc1 | 119* | -2% | -10% | 66% | 61* | 50%
Cc1cc(C)nc(CCNC(=O)CC2C(=O)NCCN2Cc2ccccc2)n1 (centres undefined) | 7 | 14% | 9% | 21% | -7 | 31%
Cc1ncoc1C(=O)N1CCc2c([nH]c3ccccc23)C1C1CCCCC1 (centres undefined) | 52* | 16% | -5% | ? | 72* | 15µM*
Cc1cc(C(=O)Cn2nc(C(=O)O)c3ccccc3c2=O)c(C)n1-c1cccc(C(F)(F)F)c1 | -1 | -15% | -1% | 11% | -18 | 2%
COC(=O)c1cc2ccccc2oc1=O | 14 | 3% | -8% | / | 6 | 0%
COc1ccc(NC(=O)c2ccc(CNc3c(NC4CCCCC4)c(=O)c3=O)cc2)cc1OC | 4 | -10% | 0% | 15µM* | 20 | /
COC1OC2COC(c3ccccc3)OC2C2OC(c3ccccc3)OC12 (centres undefined) | / | / | -3% | / | / | /
COc1cc(-c2nc(-c3ccc(Br)o3)no2)cc(OC)c1OC | 2 | -10% | -7% | 3% | -1 | /
SMILES | Cycloheximide cs | HCV inh | AMA1 RON2 block | Pf growth 96h | Shiga toxin inh | Pf growth 48h
COc1ccc(-c2[nH]ncc2CN2CCCC(C(=O)c3cccc(OC)c3)C2)cc1 (centres undefined) | -4 | ? | -2% | 3% | -8 | -15%
COc1ccccc1C(c1nnnn1C1CCCC1)N1CCN2CCCC2C1 (centres undefined) | -5 | -3% | 8% | 101% | -9 | 13µM*
Cc1ccc(OCCNC(=O)Cc2ccc(S(=O)(=O)N3CCOCC3)s2)cc1 | 1 | -23% | 3% | -74% | -8 | ?
CC(=O)OCC(NC(=O)C(C)NC(=O)OC(C)(C)C)C1OC(n2ccc(=O)[nH]c2=O)C(OC(C)=O)C1OC(C)=O (centres undefined) | 7 | / | / | / | 4 | /
COc1ccccc1CNC(=O)Cn1nc(C(F)(F)F)cc1C | / | 2% | 17% | 15µM* | / | 12µM*
CC1=NN(C(=O)c2ccccc2F)C(O)(c2ccc(Cl)cc2)C1 (centres undefined) | 15 | -5% | 64% | 13µM* | 57 | 0%
O=C1CCCCC(=O)[C@H](O)C[C@H](COCc2ccccc2)O1 | / | / | 1% | / | / | /
Cc1ccc(Cn2nnc3c(=O)[nH]c(C4CCN(S(=O)(=O)c5ccc(F)cc5)CC4)nc32)cc1 | 3 | 18% | -4% | / | 6 | -5%
O=C(CCC(=O)c1ccc(Oc2ccccc2)cc1)Nc1ccc(C(=O)O)cc1 | 1 | 13% | 5% | ? | -11 | -34%
CCOC(=O)C(/C(N)=N/C(=O)Nc1ccccc1)=C(\C)O | 1 | 21% | 2% | 9.3µM* | -10 | -5%
COc1ccc2cc1Oc1cc3c(cc1OC)CC[N+](C)(C)C3Cc1ccc(cc1)Oc1c(OC)c(OC)cc3c1C(C2)[N+](C)(C)CC3 (centres undefined) | / | / | / | 0% | / | 4%
CCCCn1c(N)c(N(CCOC)C(=O)c2ccc(COc3ccccc3)o2)c(=O)[nH]c1=O | / | 6% | 20% | ? | / | ?
CCOC(=O)[C@]12CCC=C1N(Cc1ccco1)C(=O)[C@H](CC(=O)NCCC(C)C)C2 | / | / | 16% | / | / | /
COc1ccc(C2=NN(C(C#N)c3ccc(OC)cc3)C(c3ccccc3)C2)cc1 (centres undefined) | 33* | ? | 40% | 71% | 83* | 63%
COc1ccccc1NS(=O)(=O)c1cc(NC(=O)COc2ccccc2)ccc1N1CCOCC1 | / | ? | -16% | / | / | /
CC(=O)Nc1ccc(S(=O)(=O)NC2=C(N3CCN(C)CC3)C(=O)c3ccccc3C2=O)cc1 | -2 | -26% | 9% | ? | 4 | ?
Cc1nc([N+](=O)[O-])c(C(=O)OCc2cccc(Br)c2)n1C | 8 | -28% | -8% | 7.4µM* | 28 | 2%
Cc1cc(C)c(S(=O)(=O)N2CCCCC2CCNC(=O)C(=O)NC2CC2)c(C)c1 (centres undefined) | / | 7% | 3% | ? | / | 9.3µM*
Cc1ccc(C)c(S(=O)(=O)NCc2ccc(C(=O)N3CCCCCC3)cc2)c1 | 2 | -5% | -17% | 7.4µM* | 1 | ?
CCCCC(c1nnnn1Cc1ccco1)N1CCN(c2nc3ccccc3s2)CC1 (centres undefined) | 23* | ? | -27% | / | 62* | 9.3µM*
O=C(c1cc(C2CC2)on1)N1CCN(c2ccccc2)CC1 | 24* | 19% | -2% | ? | 47* | /
COc1ccc2c(c1)CCCC21NC(=O)N(CC(=O)c2cc(F)ccc2F)C1=O (centres undefined) | / | -11% | ? | ? | / | ?
CCc1nc2ccc(C(=O)N(C)CC(=O)Nc3ccc(F)c(F)c3F)cc2nc1CC | / | ? | -3% | -24% | / | 20%
CCCCC1CCC(c2nc(-c3ccccn3)no2)CC1 (centres undefined) | 56* | ? | 23% | ? | 178* | 66%
CC1(C)CC(NNCCC#N)=CC(=[N+]2CCCC2)C1 | 3 | 1% | -1% | ? | -6 | 0%
